Sampled rows, rich in hits. Any-hit rate of the full collection: about 2.3%.
BCLXL inh = inhibitors of human Bcl-xL, primary screen, biochemical, fluorescence polarization, HTS; Bcl-2-like protein 1 (Homo sapiens), Q07817; GST-Bcl-xL / FITC-Bim BH3 peptide fluorescence polarization; inhibition, % at 10.9 µM; 320,000 tested, 0.7% active; AID 2129, 2009;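 active = inhibition above the mean of all tested compounds plus 3 SD, cutoff set per campaign, cut at about 30% in these data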;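 also: inhibitors lower millipolarization by displacing the labeled peptide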
Target sequence (Q07817 whole entry, looked up): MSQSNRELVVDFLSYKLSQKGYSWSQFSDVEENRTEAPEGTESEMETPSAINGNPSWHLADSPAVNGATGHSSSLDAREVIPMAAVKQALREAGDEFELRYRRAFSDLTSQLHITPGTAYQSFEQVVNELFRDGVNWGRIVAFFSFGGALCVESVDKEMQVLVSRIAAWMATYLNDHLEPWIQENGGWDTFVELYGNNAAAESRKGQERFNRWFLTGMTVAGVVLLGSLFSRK
Mcl1-Bid inh = Mcl-1/Bid binding inhibitors, primary screen, biochemical, TR-FRET, 1536-well; Induced myeloid leukemia cell differentiation protein Mcl-1 (Homo sapiens), Q07820; TR-FRET Mcl-1/Bid-Dy647 peptide binding; inhibition, % at 21.7 µM; 220,000 tested, 0.97% active; AID 1021, 2008;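 active = compounds that cut the binding signal by more than half at the single screening dose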;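 also: His-tagged Mcl-1 with europium anti-His antibody binding Bid BH3 peptide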
GLD-1 RNA inh = GLD-1/TGE RNA complex disruptors, primary screen, biochemical, fluorescence polarization | purified GLD-1 + fluorescein TGE RNA | inhibition, % at 5.96 µM | 320,000 tested, 0.44% active;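 active = percent inhibition above a per-plate cutoff, the plate mean of test compounds plus 3 SD, cut at about 30% in these data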
Target sequence (Q17339 whole entry, looked up): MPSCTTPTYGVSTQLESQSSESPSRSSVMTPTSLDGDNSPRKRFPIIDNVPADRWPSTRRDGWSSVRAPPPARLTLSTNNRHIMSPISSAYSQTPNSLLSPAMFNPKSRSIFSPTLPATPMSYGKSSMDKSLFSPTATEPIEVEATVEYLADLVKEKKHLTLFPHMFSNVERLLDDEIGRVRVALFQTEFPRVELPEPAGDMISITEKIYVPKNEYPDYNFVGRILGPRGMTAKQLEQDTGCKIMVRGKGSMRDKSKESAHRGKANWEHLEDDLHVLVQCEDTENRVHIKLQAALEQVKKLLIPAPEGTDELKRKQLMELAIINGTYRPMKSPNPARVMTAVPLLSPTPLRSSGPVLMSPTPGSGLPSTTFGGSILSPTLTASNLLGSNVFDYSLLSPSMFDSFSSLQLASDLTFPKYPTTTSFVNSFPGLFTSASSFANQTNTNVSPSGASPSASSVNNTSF
MCL1 BIM primary = inhibitors of MCL1 binding to BIM-BH3, primary screen, biochemical, fluorescence polarization; inhibition, % at 10.9 µM; Induced myeloid leukemia cell differentiation protein Mcl-1 (Homo sapiens), Q07820; 320,000 tested, 0.68% active; GST-MCL1 / FITC-Bim-BH3 fluorescence polarization; AID 2057, 2009;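 active = inhibition above the mean inhibition of all tested compounds plus 3 SD, set per campaign, cut at about 40% in these data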;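 also: higher means more loss of mP so more displacement of Bim peptide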
Mcl1 Noxa PPI = Mcl-1/Noxa binding inhibitors, primary screen, biochemical, TR-FRET, 1536-well; Induced myeloid leukemia cell differentiation protein Mcl-1 (Homo sapiens), Q07820; 220,000 tested, 1.5% active; inhibition, % at 21.7 µM; TR-FRET Mcl-1/Noxa peptide binding, 2 h; AID 1022, 2008;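 active = compounds that cut the protein-peptide binding signal by more than 50% relative to plate controls in a single-dose test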;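 also: His-tagged Mcl-1 with rhodamine Noxa BH3 peptide and terbium anti-His antibody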
Mcl-1 Bim block = inhibitors of Bim peptide binding to Mcl-1, primary screen, biochemical, bead-based flow cytometry, multiplex | inhibition, % at 10 µM | Induced myeloid leukemia cell differentiation protein Mcl-1 (Homo sapiens), Q07820 | AID 1009, 2008 | Bim peptide-Mcl-1 binding | 190,000 tested, 0.1% active; in the data active = inhibition above about 40%
Of the large screens only hits and unclear results are named; the others gave an inactive call.

Cc1ccc(S(=O)(=O)Nc2ccc(N(C)C)cc2)cc1	Mcl1 Noxa PPI 73
CC(=O)Oc1ccccc1C(=O)O	none (no result: Mcl1-Bid inh, Mcl1 Noxa PPI, Mcl-1 Bim block)
CC(=O)c1c(N=CN(C)C)nc(C)nc1-c1ccccc1	Mcl1-Bid inh 88.9
O=C(CC(Sc1ccc(Br)cc1)C(=O)O)c1ccc(F)cc1 (centres undefined)	none (no result: Mcl1-Bid inh, Mcl1 Noxa PPI, Mcl-1 Bim block)
CCNc1cc2oc(=O)c(CN3CCOCC3)c(C)c2cc1C	BCLXL inh 32.2
CNc1ccc(Br)cc(C(=O)/C=C/c2ccc(Cl)cc2Cl)c1=O	Mcl1 Noxa PPI 92
OCCN1CCN(C(=S)Nc2ccccc2)CC1	none
CCN(CC)c1ccc(NC(=O)C2CC3CCC2C3)cc1 (centres undefined)	Mcl1 Noxa PPI 67.0
Cn1cc([N+](=O)[O-])c(C(=O)NC2CCCCCCC2)n1	none (no result: Mcl1-Bid inh, Mcl1 Noxa PPI, Mcl-1 Bim block)
O=C(Nc1ccc(C2=NCCN2)cc1)c1ccc(C(=O)Nc2ccc(C3=NCCN3)cc2)c([N+](=O)[O-])c1	Mcl1 Noxa PPI 67 (no result: Mcl-1 Bim block)
COc1cc(C(=S)N2CCOCC2)cc(Br)c1OS(=O)(=O)c1ccccc1	none (no result: Mcl1-Bid inh, Mcl1 Noxa PPI, Mcl-1 Bim block)
N#CCNC(=O)C1CC(=O)N(CCc2ccc(F)cc2)C1 (centres undefined)	none (no result: Mcl1-Bid inh, Mcl1 Noxa PPI, Mcl-1 Bim block)
CCN(c1ccccc1)S(=O)(=O)c1ccc2[nH]cc(C(=O)N3CCOCC3)c(=O)c2c1	Mcl1-Bid inh 57.4
COCCC(=O)N1CCC(n2nccc2NC(=O)c2ccccc2C)CC1	none (no result: Mcl1-Bid inh, Mcl1 Noxa PPI, Mcl-1 Bim block)
CCCCNC(=O)C(C#N)c1nc2ccccc2nc1N1CCCC1 (centres undefined)	none (no result: BCLXL inh, GLD-1 RNA inh, MCL1 BIM primary)
O=C(Nc1ccnc(=O)[nH]1)c1sc2ccccc2c1Cl	Mcl1-Bid inh 58.5 (no result: Mcl-1 Bim block)
CCOc1ccc(C(=O)N/N=C/c2ccc(-c3ccc(S(=O)(=O)Nc4ncccn4)cc3)o2)cc1	none
COC(=O)C(N)Cc1ccc(O)cc1 (centres undefined)	none
N#Cc1cccc(NC(=O)CSc2sc3c(O)cc(=O)[nH]c3c2C#N)c1	none (no result: Mcl1-Bid inh, Mcl1 Noxa PPI, Mcl-1 Bim block)
COc1cc(C=C(c2nc3ccccc3s2)c2nc3ccccc3s2)ccc1O	BCLXL inh 41.5, MCL1 BIM primary 43.2
CN1C(=O)Nc2cccc3cccc1c23	none (no result: Mcl1-Bid inh, Mcl1 Noxa PPI, Mcl-1 Bim block)
O=C(CN1C(=O)c2ccccc2C1=O)Nc1cccnc1	none
CCOC(=O)C1=C(C)OC(N)=C(C#N)C1c1cc2ccccc2nc1N1CCCCC1 (centres undefined)	BCLXL inh 31.2
COc1cccc2c1-c1c(O)cccc1C2=O	BCLXL inh 43.2 (no result: Mcl1-Bid inh, Mcl1 Noxa PPI, Mcl-1 Bim block)
C[C@H](O)C(=O)C1=Nc2c(nc(N)[nH]c2=O)NC1	none (no result: Mcl1-Bid inh, Mcl1 Noxa PPI, Mcl-1 Bim block)
O=S(=O)(NCc1ccccn1)c1ccccn1	none (no result: Mcl1-Bid inh, Mcl1 Noxa PPI, Mcl-1 Bim block)
O=C1/C(=C/c2ccc([N+](=O)[O-])cc2)C=C(c2ccccc2)N1c1ccc(O)cc1	Mcl1 Noxa PPI 60.0
COc1cc2c(cc1O)CC[n+]1cc3c(OC)c(OC)ccc3cc1-2	none
COc1cc(/C=N/NC(=O)c2ccc(Cn3cc([N+](=O)[O-])cn3)o2)cc(Br)c1O	Mcl1 Noxa PPI 55.7
O=C(O)c1cccc(N2C(=O)/C(=C/c3ccc([N+](=O)[O-])cc3)C=C2c2ccccc2)c1	Mcl1 Noxa PPI 52.9
CC(C)C1=Nc2cccc3cccc(c23)N1	Mcl1 Noxa PPI 53
COc1ccc(CN2C(=O)c3cccnc3C2Nc2ccc(OC)c(Cl)c2)cc1 (centres undefined)	Mcl1-Bid inh 69.8
Cc1ccccc1C(=O)Nc1ccnn1C1CCN(C2CCSCC2)CC1	BCLXL inh 35.7 (no result: Mcl1-Bid inh, Mcl1 Noxa PPI, Mcl-1 Bim block)
O=[N+]([O-])c1cc(NS(=O)(=O)c2ccc(Cl)nc2)ccc1Cl	none (no result: Mcl1-Bid inh, Mcl1 Noxa PPI, Mcl-1 Bim block)
COc1cc(/C=N/NC(=O)C(=O)NCc2ccco2)cc(Br)c1O	Mcl1 Noxa PPI 55.5 (no result: Mcl-1 Bim block)
COCc1ccc(C(=O)NC2CCCN(Cc3ccccc3F)C2)o1 (centres undefined)	BCLXL inh 35.9 (no result: Mcl1-Bid inh, Mcl1 Noxa PPI, Mcl-1 Bim block)
Cc1ccc(NC(=O)CCNC(=O)c2ccc(Br)cc2)cc1S(=O)(=O)N1CCCCCC1	none (no result: Mcl1-Bid inh, Mcl1 Noxa PPI, Mcl-1 Bim block)
Cc1ccc(SCCNC(=O)/C=C/c2ccc([N+](=O)[O-])cc2)cc1	none
NS(=O)(=O)c1ccc(Nc2nc(-c3ccc4ccccc4c3)cs2)cc1	none
O=C(c1ccccc1)N1N=C(C(F)(F)F)CC1(O)c1ccc(F)cc1 (centres undefined)	none (no result: Mcl1-Bid inh, Mcl1 Noxa PPI, Mcl-1 Bim block)
Cc1nn(-c2ccccc2)c(C)c1C(=O)OC(C)C(=O)NC1CCCCC1C (centres undefined)	none (no result: Mcl1-Bid inh, Mcl1 Noxa PPI, Mcl-1 Bim block)
Cc1nn(C(C)C(=O)NCc2ccco2)c(=O)c2nn(-c3ccccc3)c(C)c12 (centres undefined)	none (no result: Mcl1-Bid inh, Mcl1 Noxa PPI, Mcl-1 Bim block)
O=C(O)CCC(=O)Nc1ccc(-c2csc(Nc3cccc4ccccc34)n2)cc1	none (no result: Mcl1-Bid inh, Mcl1 Noxa PPI, Mcl-1 Bim block)
Oc1c(/C=N/c2ccccn2)sc2ccccc12	Mcl1 Noxa PPI 76 (no result: Mcl-1 Bim block)
O=C(NCCCN1CCCC1=O)NC1CCCCC1	Mcl-1 Bim block 54.0
O=C(Nc1ccc(-c2nc3ccccc3o2)cc1)c1ccc(N2CCOCC2)c([N+](=O)[O-])c1	none
COc1ccccc1C(C)NC(=O)Cc1ccc(S(=O)(=O)N2CCOCC2)s1 (centres undefined)	none (no result: Mcl1-Bid inh, Mcl1 Noxa PPI, Mcl-1 Bim block)
Cc1sc2nc[nH]c(=O)c2c1-c1ccc(Cl)cc1	none (no result: Mcl1-Bid inh, Mcl1 Noxa PPI, Mcl-1 Bim block)
FC(F)c1nc2ccccc2[nH]1	none
O=C(/C=C/c1ccccc1Cl)NCCCn1ccnc1	none (no result: Mcl1-Bid inh, Mcl1 Noxa PPI, Mcl-1 Bim block)
O=S(=O)(O)c1cc(O)ccc1O	none (no result: Mcl1-Bid inh, Mcl1 Noxa PPI, Mcl-1 Bim block)
O=C1Nc2ccc(Br)cc2/C1=C/C(=O)c1ccc2c(c1)OCO2	Mcl1-Bid inh 72, Mcl1 Noxa PPI 105 (no result: Mcl-1 Bim block)
COc1cccc(N/C(SCc2ccccc2C)=C(/C#N)C(=O)NCc2cccs2)c1	Mcl1-Bid inh 54.0
COc1ccc(C(=O)NCc2ccc3c(c2)cc(C)n3C)cc1OC	BCLXL inh 37
Cn1c(=O)c(C(=O)CSc2nnc(Nc3ccccc3)s2)c(N)n(Cc2ccccc2)c1=O	Mcl1 Noxa PPI 70
COc1cc(/C=C/c2nc3ccccc3s2)cc(OC)c1O	Mcl1 Noxa PPI 55.0
